Assay outcomes (PubChem BioAssay)
Compounds with a hit are over-represented: about 12% of the library has one in this group of screens.
JMJD2A Tudor: blocks the human JMJD2A Tudor domain; O75164; AlphaScreen JMJD2A-Tudor / H3K4me3 peptide binding; Potency, µM (doses to about 114 µM), for inactives: at the highest dose activity change, negative = inhibition, most hits filed as inhibitors; 390,000 compounds, 4.4% hits; AID 504339; also: % is scaled to controls: 0 for no effect and ±100 for the full control effect; nearly all actives have a fitted effect of over 50% in size
L3MBTL1 inh: blocks human L3MBTL1 | Q9Y468 | AlphaScreen L3MBTL1–H3K9me1 peptide binding | Potency, µM (top dose mostly 57.1 µM), for inactives: at the top dose activity, negative = inhibition, most hits filed as inhibitors | 230,000 compounds, 0.66% hits; also: % is scaled to controls: 0 for no effect and ±100 for the full control effect; nearly all actives have a fitted effect of over 60% in size
Target sequence (Q9Y468 whole entry, looked up): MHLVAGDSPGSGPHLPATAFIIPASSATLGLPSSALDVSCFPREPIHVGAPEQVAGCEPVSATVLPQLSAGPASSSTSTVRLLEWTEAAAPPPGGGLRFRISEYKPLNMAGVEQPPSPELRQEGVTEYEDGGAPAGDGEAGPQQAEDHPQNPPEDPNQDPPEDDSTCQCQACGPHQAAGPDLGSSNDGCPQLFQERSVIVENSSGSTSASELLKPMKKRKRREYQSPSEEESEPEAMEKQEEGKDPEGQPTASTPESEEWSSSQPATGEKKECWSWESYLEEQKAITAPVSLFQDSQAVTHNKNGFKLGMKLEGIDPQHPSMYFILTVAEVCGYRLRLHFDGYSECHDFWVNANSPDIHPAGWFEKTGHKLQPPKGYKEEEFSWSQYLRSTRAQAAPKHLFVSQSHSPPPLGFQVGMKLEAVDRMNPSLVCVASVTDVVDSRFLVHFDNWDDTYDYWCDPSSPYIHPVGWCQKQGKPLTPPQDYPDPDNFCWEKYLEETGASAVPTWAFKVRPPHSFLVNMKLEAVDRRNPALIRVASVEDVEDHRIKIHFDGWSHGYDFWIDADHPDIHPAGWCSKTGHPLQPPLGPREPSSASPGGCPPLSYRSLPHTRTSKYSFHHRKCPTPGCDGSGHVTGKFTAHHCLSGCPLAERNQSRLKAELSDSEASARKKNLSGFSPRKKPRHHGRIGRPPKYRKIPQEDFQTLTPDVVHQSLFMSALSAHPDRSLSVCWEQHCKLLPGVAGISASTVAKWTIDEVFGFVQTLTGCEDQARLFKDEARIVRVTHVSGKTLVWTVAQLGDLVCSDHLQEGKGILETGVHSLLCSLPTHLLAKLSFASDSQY
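Read-out is AlphaScreen signal from streptavidin donor and nickel chelate acceptor beads (10 ug/mL final each) bridging L3MBTL1 (50 nM) and biotinylated K9-monomethylated H3(1-15) peptide (75 nM), after 30 min compound exposure at room temperature.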
HP1b chromo inh: inhibitors of HP1-beta chromodomain binding to methylated histone tails; P83916; AlphaScreen HP1-beta / biotin-H3K9me3 peptide binding; Potency, µM (series often up to 114 µM), without a hit: at the highest dose activity change, negative = inhibition, hits mostly inhibitors; 390,000 compounds, 0.56% hits; AID 540317; also: nearly all actives have a fitted effect of over 70% in size
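AlphaScreen: HP1-beta (50 nM) preformed 30 min with biotin-H3(1-18)K9me3 peptide (50 nM) in PBS pH 7.4, 0.01% Tween-20. Compound added for 30 min at RT, then streptavidin donor/nickel chelate acceptor beads (10 ug/mL) for 30 min.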
Sfp PPTase inh: blocks B. subtilis Sfp PPTase activity. Potency, µM, without a hit: largest response in the series, negative = inhibition, usual class: inhibitors. 310,000 compounds, 3.5% hits. Biochemical Sfp PPTase activity, qHTS. Q9F4F7;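 also: the enzyme is Sfp with the accession as filed and its product quenches rhodamine fluorescence; 0% = enzyme reaction without inhibitor and -100% = no enzyme wells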
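Buffer: 50 mM Hepes-Na pH 7.6, 10 mM MgCl2, 0.01% Nonidet P-40, 0.01% BSA. Enzyme 15 nM, pre-exposed to compound 15 min; substrates then added and fluorescence change tracked over 30 min.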
G9a block: G9a (human) methyltransferase inhibition | 350,000 compounds, 8.8% hits | AID 504332 | Potency, µM (top dose mostly 102 µM), inactives show at the top dose activity, negative = inhibition, hits mostly inhibitors | G9a H3K9 monomethylation, AlphaScreen, 2 h; also: % is scaled to controls: 0 for no effect and ±100 for the full control effect; nearly all actives have a fitted effect of over 75% in size
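G9a (20 nM) preincubated 15 min RT with compounds, then 500 nM biotinylated H3K9 peptide and 20 uM SAM added; 2 h RT reaction. Monomethyl-H3K9 product detected by AlphaScreen with anti-H3K9me1 antibody, streptavidin donor and anti-rabbit IgG acceptor beads.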
BAZ2B inh: blocks human BAZ2B. Potency, µM (series often up to 114 µM), for the others: at the highest dose activity change, negative = inhibition, hits mostly inhibitors. AlphaScreen BAZ2B-H3K14Ac peptide displacement. 360,000 compounds, 4.4% hits. Q9UIF8; also: % is scaled to controls: 0 for no effect and ±100 for the full control effect; nearly all actives have a fitted effect of over 60% in size
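AlphaScreen displacement: compounds (up to 110uM) incubated 30 min at room temperature with a preformed 50 nM BAZ2B/50 nM biotinylated H3K14Ac peptide complex in PBS pH 7.4 with Tween-20. Donor and acceptor beads at 10 ug/mL final added, 20 min light-protected before reading.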
The depositor's hits bear a star; i = inactive; ? = inconclusive; . = no result given; [ ] = dose if it differs, or a comment. Calls follow the shape of the dose curve; as a rule, active = well fitted curve in the direction sought with a large enough effect; inconclusive = small, poorly fitted or top-dose-only effect, or another doubt; inactive = no such curve, though single readings can be large; an effect the other way counts as inactive or inconclusive. Potency is read from the fitted curve at half-maximal effect.

SMILES	JMJD2A Tudor	L3MBTL1 inh	HP1b chromo inh	Sfp PPTase inh	G9a block	BAZ2B inh
Cc1ccc(S(=O)(=O)CCc2nnc(NC(=O)c3ccccn3)s2)cc1	11µM*	?	47%	2%	12%	3.2µM*
S=C(N/N=C/c1ccccc1)N1CCOCC1	89µM*	?	20%	-9%	?	?
CC(NC(=O)C1CCN(S(=O)(=O)c2ccc3nc4c(c(C(=O)O)c3c2)CCCC4)CC1)c1ccccc1 (stereo unspecified)	-9%	.	20%	11%	40µM*	-28%
Cc1cc(Cl)ccc1OCC(=O)OC(C)C(=O)NC(N)=O (stereo unspecified)	-11%	27%	40%	-3%	19%[59 µM]	32%
CC(=O)C1=C(C)OC(N)=C(C#N)C1c1cc([N+](=O)[O-])ccc1Cl (stereo unspecified)	-19%	12%	35%	-4%	.	-10%
CCOC(=O)C(Sc1cc(C)nc(N)n1)C(C)=O (stereo unspecified)	56µM*	.	3%	56µM*	18µM*	-1%
COc1ccc2c(c1)CCc1c(C(=O)Nc3ccc(F)c(Cl)c3)noc1-2	-7%	.	27%	.	-2%[59 µM]	-8%
Cc1ccc([N+](=O)[O-])c(OCCN2CCC(Cc3ccccc3)CC2)c1	3.2µM*	-11%	?	?	?	22µM*
COc1ccc(-c2cc(C(=O)Nc3c(Cl)cccc3Cl)no2)cc1OC	-8%	.	22%	.	-4%[59 µM]	3%
Cc1cccc(-c2nc3c(cnn3-c3ccccc3)c(=O)n2-c2cccc(Cl)c2)c1	-18%	.	3%	.	?	-16%
CC1CCN(c2ccc(S(=O)(=O)N3CCC(C)CC3)cc2N)CC1	-14%	.	22%	5%	3%	-31%[57.1 µM]
CCN1CCN(c2ccc([N+](=O)[O-])c(Sc3nc4ccccc4[nH]3)c2)CC1	-34%	-12%	?	0%	32µM*	-27%
COc1cc(NC(=S)N2CCN(CCO)CC2)c(OC)cc1Cl	-1%	6%	42%	-6%	0%	-7%
COC(=O)c1sc(N2C(=O)c3oc4ccc(C)cc4c(=O)c3C2c2ccc(O)c(OC)c2)nc1C (stereo unspecified)	-20%	.	17%	.	-2%[59 µM]	-2%[57.1 µM]
COc1cccc(Oc2ccc(OC)cc2C(=O)O)c1	25µM*	6%	6%	2%	.	-34%
CCCCNC(=O)CCC(=O)Nc1ccc2nc(N3CCN(C)CC3)cc(C)c2c1	-20%	.	12%[57 µM]	3%	-9%[59 µM]	-20%
CCOc1ccc(NC(=O)Nc2ccc3nsnc3c2)cc1	-10%	-1%	30%	18%	6%	-8%
O=C(NCc1ccccc1Cl)C(=O)NCC(c1ccc2c(c1)OCO2)N1CCOCC1 (stereo unspecified)	-10%	.	15%[57 µM]	.	1%[59 µM]	1%
Cc1ccc(NC(=O)CN(C)C(=O)C(C)OC(=O)c2ccccc2NCCO)cc1 (stereo unspecified)	7%	6%	21%	.	?	?
COc1ccccc1C1c2c(ncn(-c3ccccc3)c2=N)Oc2ccc3ccccc3c21 (stereo unspecified)	56µM*	.	.	.	.	.
CC1(OC(=O)C2CCCC2)C(=O)C=C2C=C(c3ccsc3)OC=C2C1=O (stereo unspecified)	?	.	?	-20%	?	50µM*
CC(=O)OC[C@@H]1O[C@@H](O/N=C2/C[C@@H](O)[C@@H](O)[C@@H]3[C@@H]4C(=O)N([C@@H](C)c5ccccc5)C(=O)[C@H]4CC[C@H]23)[C@H](OC(C)=O)[C@H](OC(C)=O)[C@@H]1OC(C)=O	.	.	.	2%	.	.
COC(=O)CNc1c(-c2ccccn2)nc2ccc(Br)cn12	-24%	-9%	33%	28µM*	?	?
Cc1ccc(NC(=O)CN2C(=O)COc3ccc(S(=O)(=O)N4CCCCCC4)cc32)cc1Cl	10%	.	62%	.	28%[59 µM]	0%
COc1ccc(N2CCN(C(C)C(=O)N3CCCC3)CC2)cc1 (stereo unspecified)	0.79µM*	14%	?	?	?	32µM*
SMILES	JMJD2A Tudor	L3MBTL1 inh	HP1b chromo inh	Sfp PPTase inh	G9a block	BAZ2B inh
CC1(C)CC(N2CCN(CCO)CC2)=CC(=S)N1	-3%	-1%	37%	50µM*	?	-23%
Cn1c(CSCc2ccccc2Cl)n[nH]c1=S	?	45%	9%	-11%	.	-26%
O=C(c1ccc2c(c1)CCN2S(=O)(=O)c1ccc(Cl)cc1)N1CCN(c2ccc(F)cc2)CC1	-34%	.	12%	.	-12%[59 µM]	-21%
Cn1c(=O)c2cc(S(=O)(=O)NC(C(=O)Nc3cccnc3)c3ccccc3)ccc2n(C)c1=O (stereo unspecified)	-12%	.	43%	-7%	8.9µM*	8%
COc1cc2c(cc1OC)CN(C(=O)c1cc(C3CC3)nn1-c1ccccc1)CC2	-33%	-1%	6%	.	?	?
Cc1ccc2c(c1)N(C)/C(=C/c1cccc[n+]1C)S2	?	.	-25%	-24%	6.3µM*	?
CC1CCCCN1S(=O)(=O)c1ccc2[nH]c(=O)cc(C(=O)NCCCN3CCCCCC3)c2c1 (stereo unspecified)	-35%	.	12%	-1%	79µM*	-16%[57.1 µM]
O=C(CC(c1cccs1)N1Cc2ccccc2C1=O)Nc1ccccc1 (stereo unspecified)	-10%	.	18%	.	-7%[59 µM]	-3%
Cc1ccc(C(=O)c2oc3ccccc3c2NC(=O)Cc2coc3c(C)c(C)ccc23)cc1	-11%	.	35%	.	7%[59 µM]	-4%
COc1ccccc1CNC(=O)CSc1ccsc1[N+](=O)[O-]	-26%	.	55%	-6%	50µM*	?
COc1ccc(-c2csc(Nc3ccccn3)n2)cc1OC	?	-2%	-25%	-28%	50µM*	45µM*
COc1ccc(NC(=O)CN2CCN(c3nc(-c4cccc(OC)c4)cs3)CC2)cc1	?	-26%	-20%	11%	10µM*	?
CCC(C)NC(=O)CN1C(=O)c2cccnc2Sc2ccccc21 (stereo unspecified)	1%	.	67%	.	3%[59 µM]	-33%
CCN1C(=O)[C@H]2[C@H]3[C@H](O)[C@H](O)C/C(=N/OC)[C@@H]3CC[C@@H]2C1=O	.	.	.	-4%	.	.
COc1ccc(-c2nc3ccc(Cl)cc3c(=O)n2Cc2ccccc2)cc1COc1ccc(NC(C)=O)cc1	-14%	.	.	.	.	.
COc1ccc(N2CCN(CCCNC(=O)c3ccc4nc(CCc5ccccc5)oc4c3)CC2)cc1	22µM*	.	-16%[57 µM]	.	?	32µM*
O=C(CNC(=O)c1cccc2ccccc12)OC(C(=O)Nc1cc(C(F)(F)F)ccc1Cl)c1ccccc1 (stereo unspecified)	-10%	.	.	.	.	.
CCCCNC(=S)Nc1ccc(OC)nc1	-9%	3%	-6%	8%	56µM*	-15%
CCOC(=O)C1CCC(CN(Cc2c(Cl)cccc2Cl)S(=O)(=O)c2ccc(F)c(C)c2)CC1 (stereo unspecified)	6%	.	35%	.	6%[59 µM]	8%
